Results on 26 compounds are retold here after PubChem BioAssay (Tox21).

“And” between values parts separate entries of the source, which are not always exact repeats. Equal values may be shown once. Results filed as inconclusive are left out. The source made the active and inactive calls. Unless noted, calls follow the shape of the dose curve; as a rule, active = well fitted curve in the direction sought with a large enough effect in the repeat runs; inconclusive = weak or mixed curves; inactive = no such curve, though single readings can be large; an effect the other way counts as inactive or inconclusive.

The nature of assay [1]: qHTS assay to identify small molecule antagonists of the glucocorticoid receptor (GR) signaling pathway - cell viability counter screen (AID 720693). Also: nearly all actives have a fitted effect of over 55% in size. Also: potency is read from the fitted curve at half-maximal effect. A general note: qHTS replaces the single test concentration by a dilution series.
The nature of assay [2]: qHTS assay for identifying genotoxic compounds that show differential cytotoxicity against isogenic chicken DT40 cell lines with known DNA damage response pathways - Rev3 mutant cell line (AID 743014). Also: nearly all actives have a fitted effect of over 55% in size. Also: potency is read from the fitted curve at half-maximal effect.
Assay [3] is described as follows: qHTS assay to identify small molecule antagonists of the androgen receptor (AR) signaling pathway - cell viability counter screen (AID 743033; also: nearly all actives have a fitted effect of over 45% in size; also: potency is read from the fitted curve at half-maximal effect).
Assay [4] in a line: qHTS assay to identify small molecule antagonists of the androgen receptor (AR) signaling pathway using the MDA cell line - cell viability counter screen (AID 743041; also: nearly all actives have a fitted effect of over 45% in size; also: potency is read from the fitted curve at half-maximal effect). Put shortly: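 qHTS viability read-out; MDA-kb2 AR-luc; R1881-stimulated; 16 h exposure at 37C, 0% CO2; CellTiter-Fluor, 30 min; fluorescence intensity.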
Assay [5] is described as follows: qHTS assay for identifying genotoxic compounds that show differential cytotoxicity against isogenic chicken DT40 cell lines with known DNA damage response pathways - Rad54/Ku70 mutant cell line (AID 743015). Also: nearly all actives have a fitted effect of over 60% in size. Also: potency is read from the fitted curve at half-maximal effect.
Assay [6] concerns the target Androgen receptor (Homo sapiens) (UniProt P10275). The experiment in a line: qHTS assay to identify small molecule antagonists of the androgen receptor (AR) signaling pathway (AID 743035; active = well fitted inhibition curve with a large enough effect in the signal ratio in the repeat runs, not every such curve was filed as active; the % refers to the signal ratio). Put shortly: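 AR-bla HEK293 reporter cells; 4 h settle at 37C/5% CO2; compound + R1881 agonist, 16 h at 37C; LiveBLAzer B/G FRET substrate 2 h RT; fluorescence intensity read. qHTS format.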

Assay [7] has the same target. The experiment in a line: qHTS assay to identify small molecule antagonists of the androgen receptor (AR) signaling pathway using the MDA cell line (AID 743042; also: nearly all actives have a fitted effect of over 55% in size). Put shortly: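 MDA-kb2 cells (human breast carcinoma, stably carrying an MMTV-luciferase reporter responsive to AR and GR) were plated at 3,000 cells/well and preincubated 5 hr at 37C, then given compound plus R1881 agonist for 16 h. ONE-Glo luminescence was read.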

The nature of assay [8]: qHTS assay for identifying genotoxic compounds that show differential cytotoxicity against isogenic chicken DT40 cell lines with known DNA damage response pathways - wild type cell line (AID 743012). Also: nearly all actives have a fitted effect of over 60% in size. Also: potency is read from the fitted curve at half-maximal effect. In a few lines: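 CellTiter-Glo luminescence readout of viability in wild type DT40 cells after 40 h compound exposure at 37 C/5% CO2; 300 cells/well; reagent incubated 30 min at room temperature before reading.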

The target of assay [9] is Androgen receptor (Homo sapiens) (UniProt P10275). The experiment in a line: qHTS assay to identify small molecule agonists of the androgen receptor (AR) signaling pathway (AID 743036; active = well fitted activation curve with a large enough effect in the signal ratio in the repeat runs, with a control signal flat, not every such curve was filed as active; the % refers to the signal ratio). Put shortly: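 AR-bla HEK293 cells, 2,000/well; 4 h preincubation 37C/5% CO2; compound (DMSO) 16 h at 37C; LiveBLAzer B/G FRET substrate 2 h RT; fluorescence intensity read-out.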
Androgen receptor (Homo sapiens), sequence (P10275 whole entry, looked up): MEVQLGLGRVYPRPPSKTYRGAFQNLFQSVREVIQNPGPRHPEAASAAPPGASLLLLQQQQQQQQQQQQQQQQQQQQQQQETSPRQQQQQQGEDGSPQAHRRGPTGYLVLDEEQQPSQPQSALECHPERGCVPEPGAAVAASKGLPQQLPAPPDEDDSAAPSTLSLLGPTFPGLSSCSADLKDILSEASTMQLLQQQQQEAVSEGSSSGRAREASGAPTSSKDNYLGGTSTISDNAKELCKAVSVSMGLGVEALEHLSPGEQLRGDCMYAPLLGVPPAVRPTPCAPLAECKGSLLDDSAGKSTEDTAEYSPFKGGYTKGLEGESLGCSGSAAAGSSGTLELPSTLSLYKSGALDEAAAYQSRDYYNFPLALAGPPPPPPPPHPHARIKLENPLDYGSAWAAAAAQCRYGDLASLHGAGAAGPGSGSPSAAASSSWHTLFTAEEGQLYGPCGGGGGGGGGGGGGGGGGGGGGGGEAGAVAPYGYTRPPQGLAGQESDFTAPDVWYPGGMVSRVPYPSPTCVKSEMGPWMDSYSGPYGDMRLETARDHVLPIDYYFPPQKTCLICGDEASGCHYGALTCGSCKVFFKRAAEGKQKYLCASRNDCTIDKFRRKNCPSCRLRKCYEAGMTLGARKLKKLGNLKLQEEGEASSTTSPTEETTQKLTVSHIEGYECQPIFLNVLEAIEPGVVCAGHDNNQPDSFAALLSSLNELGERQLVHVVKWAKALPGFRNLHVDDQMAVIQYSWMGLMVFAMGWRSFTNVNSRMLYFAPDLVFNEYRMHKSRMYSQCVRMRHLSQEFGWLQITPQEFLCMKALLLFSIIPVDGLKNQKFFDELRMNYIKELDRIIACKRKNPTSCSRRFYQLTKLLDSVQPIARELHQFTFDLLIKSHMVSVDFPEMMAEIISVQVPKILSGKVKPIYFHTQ
For assay [10] the target is unchanged. Kind of assay: qHTS assay to identify small molecule agonists of the androgen receptor (AR) signaling pathway using the MDA cell line (AID 743040; also: nearly all actives have a fitted effect of over 20% in size). Put shortly: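 Agonist activity is measured as luciferase luminescence in human MDA-kb2 cells whose MMTV reporter responds to both AR and GR. Compounds in DMSO incubate 16 h at 37C, 0% CO2, and ONE-Glo is read after 30 min.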

On to `C[C@H]1NCc2cc(-c3ccc4c(=O)c(C(=O)O)cn(C5CC5)c4c3OC(F)F)ccc21`, for which the Potency result in [1], in [2], in assay [3] and in assay [4] was “inactive” throughout.
On to `COc1ccc(NC(=O)CC(C)=O)cc1`, for which the Potency result in [1], in assay [2], in [3] and in assay [4] was “inactive” throughout.
Regarding `O=c1oc2cc(O)ccc2c2oc3cc(O)ccc3c12`, the Potency entry in assay [1], in [2], in assay [3] and in assay [4] was “inactive” each time.
On to `COC(=O)c1ccccc1OC`, for which the Potency result in assay [1], in assay [2], in assay [5], in assay [3] and in [4] was “inactive” each time.
For the compound `CNc1ccc([N+](=O)[O-])cc1`, the Potency result in [1], in assay [3], in [6] and in assay [7] was “inactive” throughout. For the same compound, the Potency in [2] was 68.7 µM (active).
Consider `Cl[Si](Cl)(c1ccccc1)c1ccccc1`, for which the Potency result in assay [1], in [2], in assay [5], in [3] and in [4] was “inactive” throughout.
As to `CCCCCCCCCCCCCC[N+](C)(C)Cc1ccccc1`, the Potency in assay [1] was 21.3 µM (active) and 24.9 µM (active); in [2], 750 nM (active) and 493 nM (active); in [5], 750 nM (active) and 493 nM (active); in [3], 23.9 µM (active) and 7.03 µM (active); in [4], 49.3 µM (active).
For the compound `Nc1nc(N)nc(-c2cc(Cl)ccc2Cl)n1`, the Potency entry in [1], in assay [2] and in assay [3] was “inactive” each time.
Take `CC1(C)CCC[C@]2(C)[C@H]3CC(=O)O[C@]3(C)CC[C@@H]12`: the Potency entry in [1] and in assay [4] was “inactive” in each case. Moreover, the Potency in [2] is 61.1 µM (active).
As for `CCCNCCC`, the Potency entry in assay [1], in assay [2], in [5], in [3] and in assay [4] was “inactive” in each case.
Regarding `CCCCCCCCCCCCOCCOCCOCCOCCOCCOCCOCCOCCOCCO`, the Potency in [1] was 23.9 µM (active); in [2], 5.96 µM (active); in assay [5] it was 5.96 µM (active); in [4] it was 8.41 µM (active). For the same compound, the Potency result in assay [3] was “inactive”.
For the compound `CCOC(=O)NNc1ccc(N(CC)CC(C)O)nn1` (configuration not stated), the Potency result in assay [1], in assay [3] and in [4] was “inactive” each time. Also, the Potency in assay [2] is 23.7 µM (active).
As for `c1ccc(SSc2ccccc2)cc1`, the Potency result in assay [1], in [3] and in assay [4] was “inactive” in each case. The Potency in [2] was 27.5 µM (active).
As to `COc1ccc(-c2coc3cc(O)ccc3c2=O)cc1`, the Potency result in assay [1], in assay [3] and in assay [4] was “inactive” each time. The Potency in [2] is 30.6 µM (active).
For the compound `CN1CCCCC1CCN1c2ccccc2Sc2ccc(S(C)=O)cc21` (configuration not stated), the Potency entry in assay [1], in assay [3] and in assay [4] was “inactive” each time. In addition, the Potency in [2] and in [5] was 29.8 µM (active) each time.
Take `CC[C@H](C)COC(=O)/C=C/c1ccc(N=Cc2ccc(OC)cc2)cc1`: the Potency result in [1] and in [4] was “inactive” throughout. For the same compound, in assay [2], the Potency was 61 µM (active).
In the case of `CCCCCC(C)OC(=O)COc1ccc(Cl)c2cccnc12` (configuration not stated), the Potency result in assay [1], in assay [2] and in [4] was “inactive” each time.
With `CCCCCCCCCCCC(=O)OCC(C)OC(=O)CCCCC(=O)O` (configuration not stated), the Potency entry in assay [1], in assay [2], in assay [3] and in [4] was “inactive” each time.
Take `Cc1cc(C(C#N)c2ccc(Cl)cc2)c(Cl)cc1NC(=O)c1cc(I)cc(I)c1O` (configuration not stated): in assay [3], the Potency result was “inactive”.
Consider `CCCCCC/C=C\CCCCCCCC(=O)O`, for which the Potency result in assay [8], in [2], in assay [5], in [3] and in assay [4] was “inactive” throughout.
Consider `CCN(CC)c1ccc2c(-c3ccc(S(=O)(=O)O)cc3S(=O)(=O)[O-])c3ccc(=[N+](CC)CC)cc-3oc2c1`, for which the Potency result in assay [1], in assay [6] and in assay [9] was “inactive” throughout. Moreover, the result in [10] was inactive. In assay [4], the Potency is 11.2 µM (active).
As to `COC(=O)Nc1nc2ccc(C(=O)c3ccccc3)cc2[nH]1`, the Potency is 0.285 µM (active) in assay [8] and 0.32 µM (active) in assay [2]. The Potency result in [3], in [4] and in [7] was “inactive” each time. The result in assay [10] was inactive.
Regarding `CCc1oc2ccccc2c1C(=O)c1cc(I)c(O)c(I)c1`, the Potency in assay [8] was 29.8 µM (active); in assay [2], 33.5 µM (active). In addition, the Potency entry in assay [3] is “inactive”.
As for `CCO[C@@H]1O[C@H](C(COCc2ccccc2)OCc2ccccc2)[C@H](OCc2ccccc2)[C@H]1O` (some centres not stated), the Potency result in [1], in assay [3] and in assay [4] was “inactive” each time. For the same compound, the Potency in assay [5] is 14.3 µM (active).
`COc1cc(S(=O)(=O)O)c(C)cc1N=Nc1c(O)ccc2cc(S(=O)(=O)O)ccc12`: the Potency result in assay [1] and in [3] was “inactive” each time. Besides, the Potency in assay [4] is 24.3 µM (active).
As for `Cc1cccc2cccnc12`, the Potency result in assay [8], in [2], in [5], in assay [3] and in [4] was “inactive” each time.
